From PubChem BioAssay AID590 (National Center for Advancing Translational Sciences (NCATS), 2007)
About 6,500 (11%) of roughly 59,000 compounds were called active. About 15% were inconclusive and are not listed. No stated cut-off is given here; in the data, active means max dye-equivalent concentration above about 10 nM; inconclusive means mostly about 1.1 nM to 9.6 nM; inactive means weaker than that. For the sample, actives were picked, then their nearest neighbours and some compounds at random.

Assay: qHTS Assay for Spectroscopic Profiling in A350 Spectral Region
Conditions: Compound autofluorescence, 340/450 nm, Alexa 350 dye-equivalents; active compounds read high
Text: NIH Molecular Libraries Screening Centers Network [MLSCN]
NIH Chemical Genomics Center [NCGC]
Occasionally, the artifactual effect may originate from the compounds own spectral or other biophysical properties which generally tend to track its assay concentration. Pre-screening/profiling the library with respect to the compounds spectral properties should help one exclude false positives early on. While the most informative fluorescent profiling data set is obtained by performing a full excitation and emission scan of each well by using a monochromator-based plate reader, such an approach is practical only on a very limited scale as scanning each well requires long time. An alternative approach, applied here, is to perform plate reader scans using selected excitation and emission wavelength pairs to generate a multidimensional relational database that correlates compound concentration and the respective relative fluorescence intensity at a given wavelength set. A standard curve of Alexa 350 (A 350) present on each plate as six-point concentration series, was used to compute a normalized fluorescence response, termed dye-equivalent concentration, for each compound at each concentration.
NCGC Assay Protocol Summary:
100 mM Tris buffer, pH 8.0
The wells in columns 1 through 4 of a Kalypsys polypropylene 1536-well compound plate were filled with standard solutions of fluorophore corresponding to the spectral region of interest. Solutions of A 350 were placed in the following wells: I1, J1: 3 mM, I2, J2: 300 uM, I3, J3: 30 uM, I4, J4: zero (DMSO), K1, L1: 3 uM, K2, L2: […], K3, L3: 300 nM, K4, L4: zero (DMSO).
Six uL of buffer were dispensed to 1536-well Greiner black plates. Compounds and dye standards (23 nL) were transferred via Kalypsys PinTool. The plates were incubated for 15 min at room temperature, and then read on ViewLux (Perkin-Elmer) High-throughput CCD imager using 340 nm and 450 nm excitation and emission filter set.
Keywords: NIH Roadmap, MLSCN, MLI, MLSMR, qHTS, NCGC, A350, A-350, Fluorescent Profiling.

Max dye-equivalent concentration, inactive:
O=C(CN1C(=O)CCC1=O)Nc1ccc(S(=O)(=O)N2CCOCC2)cc1
COc1ccc(C2N=C(N)N=C(N)N2c2ccccc2)cc1OC (stereo not given)
COc1ccc2c(c1OC)C(=O)OC2c1c(O)nc(SC)n(-c2ccccc2)c1=O (stereo not given)
COc1ccc(OCC(=O)N2CCN(C(=O)COc3ccccc3)CC2)cc1
Cc1ccc(N2CCN(S(=O)(=O)N(C)C)CC2)cc1Cl
Cc1ccc(C(=O)OCC(=O)NCc2ccc3c(c2)OCO3)s1
CC1(C)CCCC2=C1CC1C(=O)N(c3ccccc3)C(=O)C1C2 (stereo not given)
O=C(COc1ccccc1F)NC1CC1
Cc1ccc2cc(C#N)c(SCC(=O)NCC3CCCO3)nc2c1C (stereo not given)
Oc1c(CN2CCOCC2)ccc(CN2CCOCC2)c1O
CCOC(=O)c1ccc(NC(=O)CSc2ncccn2)cc1
CC(C)(C)n1nnnc1C(c1ccc2ncccc2c1)N1CCSCC1 (stereo not given)
COc1ccc(-c2nn(-c3ccccc3)cc2C(=O)Nc2nc(CC(C)=O)ns2)cc1
CCOC(=O)c1c(C)c(C(=O)NCCc2ccc(S(N)(=O)=O)cc2)c(C)n1CC
CSc1ccc(S(=O)(=O)Nc2cccc(F)c2)cc1
O=S(=O)(CCc1nc2ccccc2o1)c1ccc(Cl)cc1
COc1ccc(N2C(=O)CC(N3CCC(C(N)=O)CC3)C2=O)cc1 (stereo not given)
Cc1cccc(C(=O)Nc2ccc(CC(=O)O)cc2)c1
C[C@H](CCC(=O)NCC(=O)O)[C@H]1CC[C@H]2[C@H]3[C@@H](C[C@@H](O)[C@]12C)[C@]1(C)CC[C@H](O)C[C@@H]1C[C@@H]3O
CC(=O)Nc1ccn(Cc2c(F)cccc2Cl)n1
CC1(C)CC(=O)C(C2=NC(C)(C)Cc3ccccc32)=C(O)C1
CO[C@@H]1/C=C\O[C@]2(C)Oc3c(C)c(O)c4c(O)c(c(CN(C)C)c(O)c4c3C2=O)NC(=O)/C(C)=C\C=C[C@@H](C)[C@@H](O)[C@H](C)[C@@H](O)[C@H](C)[C@H](OC(C)=O)[C@@H]1C
Cc1ccc(S(=O)(=O)NCc2cn3ccsc3n2)c(C)c1
CN1CCc2[nH]nc(-c3n[nH]c4c3CN(C)CC4)c2C1
Cc1cnc(NC(=O)CSc2nnc(-c3ccccc3)n2Cc2ccccc2)s1
COc1ccc(C(=O)N2CCC3(CCCN(C(c4ccccc4)c4ccccc4)C3)CC2)cc1
N#CNC1=NCN(CCc2ccccc2)CN1
Clc1ccc(C=Nc2ccc3c(c2)Cc2ccccc2-3)c(Cl)c1
O=C(COC(=O)c1ccc(Oc2ccccc2)cc1)Nc1nnc(-c2ccccc2)o1
O=C(Nc1ccc(Cl)cn1)Nc1cccs1
CN1CCN(CC(O)COCc2ccc3c(c2)OCO3)CC1 (stereo not given)
CCC1=C(C(=O)OC)C(c2cc(OC)ccc2OC)C(C#N)=C(N)O1 (stereo not given)
COc1cccc(NS(=O)(=O)c2ccc3[nH]cc(C(=O)NCCCOC(C)C)c(=O)c3c2)c1
COc1ccc(C2C(C(=O)Nc3ccccc3OC)=C(C)Nc3nnnn32)c(OC)c1 (stereo not given)
CCOC(=O)c1[nH]c2ccccc2c1N=C(C)N(CC)CC
Cc1ccc(S(=O)(=O)N2CCN(Cc3cccc(C)c3O)CC2)cc1
Cc1cccc(N2CCN(C(c3ccccc3)c3nnnn3CC3CCCO3)CC2)c1C (stereo not given)
O=C(Nc1ncccn1)c1cccs1
CCOc1cccc(NC(=O)C2CCCN(S(=O)(=O)c3ccc(OC)cc3)C2)c1 (stereo not given)
O=C(O)CN1C(=O)CC(Cc2ccccc2)C1=O (stereo not given)
CNC(=O)c1nnn(-c2ccccc2)c1C(=O)NC
Cc1nc(NC(=O)CCC(=O)O)sc1C(=O)N(C)C
CCOC(=O)CN(C(=O)CN1CCOCC1)c1ccc(Br)cc1
Cc1nc2nc[nH]n2c(=O)c1NC(=O)c1cccc(OCC(C)C)c1
C(=C\c1ccccc1)/CSc1nnc(-c2cccnc2)n1Cc1ccco1
CC(C)(C)NCC[C@@H](O)c1cc(C(F)(F)F)nc2c(C(F)(F)F)cccc12
NC1(C(=O)OCc2ccccc2)CCCC1
CCOC(=O)N1CCC(NC(=O)Cc2cn(C)c3ccccc23)CC1
Cc1cc(C)c(C#N)c(SCc2ccc3c(c2)OCO3)n1
CCOc1ccc(NS(=O)(=O)c2ccc(OCC(=O)NCCCOC)cc2)cc1
CNC(=O)n1ccc(C(=O)N2CCCCC2)n1
COc1ccccc1N1CCN(C(=O)CN(Cc2ccc(Cl)cc2)S(C)(=O)=O)CC1
COCCn1c(-c2ccc(OC)c(OC)c2)nc2ccccc21
O=C(O)C1CC=C(Cl)CC1C(=O)NCc1ccccc1 (stereo not given)
c1coc(CNc2ncnc3ccccc23)c1
CCN(CC)S(=O)(=O)c1cccc(C(=O)NCC(=O)OCC(=O)NCc2ccccc2)c1
CCCn1c(SCC(=O)c2ccc3c(c2)OCCO3)nnc1C(C)C

Max dye-equivalent concentration, active:
Fc1ccc(-c2nnc3sc(-c4ccc5c(c4)OCO5)nn23)cc1 36 nM
CCNc1ncc2ncc(=O)n(CCc3ccccc3)c2n1 89 nM
O=C1c2cccc3cccc(c23)N1CN1CCN(c2ccccn2)CC1 16 nM
O=C(COC(=O)C12CC3CC(CC(C3)C1)C2)NCc1ccco1 16 nM
COc1ccc(OC)c2c(N)c(C#N)c(C(F)(F)C(F)(F)F)nc12 150 nM
CCNc1ncc2ncc(=O)n(Cc3cccc(OC)c3)c2n1 16 nM
CC(C)C(NC(=O)OCc1ccccc1)C(=O)OCC(=O)N1C(C)CCCC1C (stereo not given) 48 nM
CCOc1cc(N2CCOCC2)c(OCC)cc1NC(=O)COc1cccc2cccnc12 19 nM
COc1ccc2[nH]c(=O)c(-c3noc(-c4ccc(F)cc4)n3)cc2c1 14 nM
COCCCn1c2nc3ccccc3nc2c2c(=O)n(Cc3ccc(Cl)cc3)c(C)nc21 380 nM
O=c1c(-c2ccc(F)cc2)nc2cnc(N3CCNCC3)nc2n1Cc1cccs1 16 nM
COc1ccc(OC)c(C(=O)CSc2nnc(-c3cccs3)o2)c1 150 nM
CCCCNc1nc2ccccc2nc1NS(=O)(=O)c1cccs1 61 nM
